# A selection: hits, their analogues and other compounds. The true share with any hit is near 5.7%.
# HEK293 tox: cytotoxic in the GLP-1 receptor inverse agonist counter-screen. HEK293 cAMP-luciferase reporter cells, luminescence, 24 h. Potency, µM (top dose mostly 38.3 µM), actives largely listed as inhibitors. hit rate 0.13% among 410,000;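 further: loss of luciferase light is scored as toxicity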
#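 MLSMR compounds, 24 hr on cells at 37 deg C/5% CO2; luminescence after luciferase reagent (12 min RT). Inhibition counted as the undesired cytotoxic outcome.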
# GLP-1R agonist: agonists of human GLP-1 receptor | P43220 | HEK293 GLP-1R CRE-luciferase, luminescence, 4-6 h; cells express a hypersensitive GLP-1R form | Potency, µM (highest dose often 45.6 µM), actives largely listed as activators | hit rate 0.007% among 380,000 | AID 624172
# Target sequence (P43220 whole entry, looked up): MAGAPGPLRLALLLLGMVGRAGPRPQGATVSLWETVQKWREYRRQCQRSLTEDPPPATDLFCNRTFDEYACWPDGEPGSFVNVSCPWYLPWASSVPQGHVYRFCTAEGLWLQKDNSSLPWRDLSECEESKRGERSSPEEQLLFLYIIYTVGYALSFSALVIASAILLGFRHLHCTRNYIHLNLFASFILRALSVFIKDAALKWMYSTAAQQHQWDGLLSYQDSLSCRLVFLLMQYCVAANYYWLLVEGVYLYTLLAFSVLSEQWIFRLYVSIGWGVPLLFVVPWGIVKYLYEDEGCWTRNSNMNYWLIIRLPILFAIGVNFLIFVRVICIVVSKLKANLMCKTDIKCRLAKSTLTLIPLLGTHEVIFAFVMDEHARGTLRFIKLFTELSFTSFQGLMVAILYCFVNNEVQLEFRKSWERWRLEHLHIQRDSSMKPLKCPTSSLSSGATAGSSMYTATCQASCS
# ClpP mod: qHTS Assay for Activators of ClpP; hit rate 1.9% among 340,000; Potency, µM (highest dose often 57.5 µM); purified B. subtilis ClpP, FRET peptide cleavage, 20 min; active means well fitted falling curve with a large enough effect; inconclusive means small, poorly fitted or top-dose-only effect; inactive means no such curve, though single readings can be large or run the other way; further: the source files actives as falling curves though it sought activators and does not explain the sign; nearly all actives have a fitted effect of over 65% in size
# Target sequence (P80244 whole entry, looked up): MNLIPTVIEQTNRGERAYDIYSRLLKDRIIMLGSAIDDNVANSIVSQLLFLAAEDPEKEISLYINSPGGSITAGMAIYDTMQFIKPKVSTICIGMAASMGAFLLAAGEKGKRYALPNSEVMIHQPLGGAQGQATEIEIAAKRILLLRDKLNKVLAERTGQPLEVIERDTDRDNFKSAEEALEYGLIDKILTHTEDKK
#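 Purified B. subtilis ClpP, 10 microg/mL final in Tris/HCl pH8 with KCl, BSA, glycerol and Tween-20, cleaved an Abz/nitrotyrosine-quenched decapeptide. Fluorescence (ex 320, em 430) was read at 0 and 20 min at room temperature. Delta was normalized to 5.8 microM ADEP and DMSO/no-enzyme controls.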
# GLP1R inv ag: inverse agonists of human GLP-1 receptor; HEK293 GLP-1R CRE-luciferase, luminescence, 24 h; GLP-1R form is constitutively active; Potency, µM (highest dose often 38.3 µM), hits mostly inhibitors; hit rate 1.6% among 410,000; further: nearly all actives have a fitted effect of over 55% in size
#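 qHTS in 1536-well format: reporter HEK293 cells expressing constitutive GLP-1R activity in DMEM + 10% Nu serum, 24 hr with compounds at 37 deg C, luminescence read after 12 min with detection reagent.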
# DRD3 agonist: D3 dopamine receptor (human) agonism. P35462. hit rate 0.58% among 410,000. max activation, %. D3R DiscoveRx beta-arrestin cells, luminescence, 90 min; in the data active means max activation above about 30%
#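 Cells at 1500/well, incubated overnight, then treated with pinned compounds (dopamine as control) for 90 min at 37 degrees C. DiscoveRx reagent added for 30 - 60 minutes at room temperature; luminescence read.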
# DRD3 antagonist: blocks the human D3 dopamine receptor; hit rate 2.5% among 360,000; max response, negative = inhibition, %; P35462; D3R cells, DiscoveRx beta-arrestin luminescence, antagonist mode; hits give low values; in the data active means max response below about -50%; inconclusive means no clear call, values can overlap the other calls
#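 Cells expressing the human receptor were seeded at 1500 cells/well, incubated overnight at 37 degrees C in 5% CO2, then exposed to library compounds with dopamine controls for 90 minutes at 37 degrees C before luminescent detection.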
# A number is an active result; . = inactive; ? = inconclusive; / = not tested or not shown; [ ] = remark or other dose. Unless noted, the call rests on the fitted dose curve; in most records, active means well fitted curve in the direction sought with a large enough effect; inconclusive means small, poorly fitted or top-dose-only effect, or another doubt; inactive means no such curve, though single readings can be large; an effect the other way counts as inactive or inconclusive.
SMILES,HEK293 tox,GLP-1R agonist,ClpP mod,GLP1R inv ag,DRD3 agonist,DRD3 antagonist
O=S(=O)(c1nccs1)N1CCN(c2nc(-c3cccs3)nc3ccccc23)CC1,/,/,.,/,/,/
Cc1ccc(C(=O)OCC(=O)NCc2cccc(Cl)c2)cc1S(=O)(=O)N1CCCCC1,.,.,.,5µM,.,.
Cc1cc(C)n2nc(NCc3cccc(Br)c3)nc2n1,.,.,14.1µM,.,.,?
O=c1oc2cc([N+](=O)[O-])ccc2nc1/C=C(\O)c1cccc(Br)c1,.,.,.,.,.,-55.7
Cc1cccc(NC(=O)C2CCC(CNS(=O)(=O)c3ccc4c(c3)CCCC(=O)N4)CC2)c1C (configuration not stated),.,/,.,.,.,/
CCN1CCN(c2cc(SC(C)C)nc(-c3ccc(OC)cc3)n2)CC1,?,.,.,.,.,-64.9
O=C(Cn1ncc2c3ccccc3n(Cc3ccccc3)c2c1=O)N1CCN(c2ncccn2)CC1,.,.,31.6µM,.,.,.
O=[N+]([O-])c1ccccc1OCCCN1CCc2ccccc2C1,.,.,/,?,.,-103
O=C(CN1CCN(c2ccccc2F)CC1)Nc1ccccc1F,.,.,.,.,.,-57.6
C/C=C\C=C/C(=O)Nc1cccc(C2=NOC3(C2)C[C@H](C(N)=O)N(C(=O)CC)C3)c1 (some centres not stated),.,.,.,.,31,.
CN(C)CCCn1c(NC(=O)C2CCCCC2)nc2ccccc21,.,.,.,.,.,-52
O=C(CN1CCC(n2nnc3cc(F)ccc32)CC1)NC1CCCCC1,.,.,.,.,.,-85.5
CCCCN(C)CCCNC(=O)c1cc(-c2ccc(Br)s2)nc2ccccc12,.,/,.,.,.,/
Cc1ccc2nc(-c3ccc(NC(=O)COC(=O)c4ccc([N+](=O)[O-])o4)cc3)sc2c1,.[1.53 µM],.,28µM,.,.,.
CCOC(=O)c1cc(-c2ccc(OC)cc2)n(CCC(=O)NC2CCN(Cc3ccccc3)CC2)c1C,?,.,.,?,.,.
CC(CCC(=O)NN)C1CCC2C3CCC4CC(O)CCC4(C)C3CCC12C (configuration not stated),.,.,.,.,.,.
O=C(NCCCN1CCOCC1)c1ccc2c(c1)N(Cc1ccccc1)C(=O)c1ccccc1S2,.,.,.,?,.,.
CCCCn1c(N)c(N(CC(C)C)C(=O)CSCc2c(C)noc2C)c(=O)[nH]c1=O,.,.,28µM,.,.,.
Cc1cc(C)c(C(O)c2ncc(-c3ccccc3C)[nH]2)c(C)c1 (configuration not stated),.,.,.,.,.,-55.9
O=C(COc1ccc(F)cc1)NCC(c1ccc(Cl)cc1)N1CCCCC1 (configuration not stated),.,/,.,?,.,/
Cc1ccc(NC(=O)c2cc(C)n(-c3cccc(C)c3)c2C)cc1,?,.,.,11µM,.,.
COc1cc(C2C(C(=O)c3ccc(C)o3)=C(O)C(=O)N2Cc2ccccc2)ccc1O (configuration not stated),.,.,/,?,.,.
CNC(=S)N(Cc1ccco1)Cc1cc2cc(OC)c(OC)cc2[nH]c1=O,.,.,/,.,.,.
OCC(CBr)(CBr)CBr,.,.,.,.,.,-54
CCOC(=O)Cn1c(=N)n(CCOc2ccc(F)cc2)c2ccccc21,.,.,3.98µM,.,.,.
SMILES,HEK293 tox,GLP-1R agonist,ClpP mod,GLP1R inv ag,DRD3 agonist,DRD3 antagonist
O=C(CN(Cc1ccco1)S(=O)(=O)c1ccccc1)N/N=C/c1cccc(O)c1,.,.,.,?,.,.
Nc1cnccn1,/,/,.,/,/,/
Cc1ccnc(NC(=O)c2cc(-c3ccc(Cl)s3)nc3ccccc23)c1,.,.,/,7.9µM,.,.
CC(C)C(=O)Nc1ccc2oc(-c3cc(F)c(F)cc3Cl)nc2c1,.,.,.,.,.,.
Cc1ccc(CNC(=O)COCc2cc(-c3cccs3)on2)cc1,.,/,.,.,.,/
O=C(c1ccc(NS(=O)(=O)c2ccccc2)cc1)N1CCN(c2ccccc2)CC1,/,.,.,.,.,.
FCCCOc1ccc(/C=N/OCc2c(Cl)cccc2Cl)cc1,.,.,.,?,.,-65
O=C1C2CCCN2C(=O)N1CCN1CCN(c2cccc(C(F)(F)F)c2)CC1 (configuration not stated),.,.,/,.,.,.
COCCn1cc(C(=O)NCCCOC(C)C)c2c3ccccc3n(C)c2c1=O,.,.,31.6µM,.,.,.
CC1CCN(c2ncnc3c2c(-c2ccccc2)cn3-c2ccc(Br)cc2)CC1,.,/,.,.,.,/
COc1cccc(CNC(=O)c2ccc(S(=O)(=O)N3CCCCC3)cc2)c1,.,.,.,.,.,.
CCCn1c2ccccc2c2cnn(CC(=O)NCCc3ccc(C)cc3)c(=O)c21,.,/,?,.,.,/
COc1nc(NC2OC(CO)C(O)C(O)C2O)c(N)c(=O)[nH]1 (configuration not stated),.,.,.,.,.,.
COCCCn1c(-c2ccccc2Cl)n[nH]c1=S,.,.,25.1µM,.,.,.
Cc1ccccc1CNC(=O)Cn1ncn2nc(-c3cccs3)cc2c1=O,.,/,.,.,.,/
c1ccc(CCNCC2COc3ccccc3O2)cc1 (configuration not stated),.,.,.,?,.,-85
O=C(CN1CCCC1)N/N=C/c1c(O)ccc2ccccc12,.,.,.,2.8µM,.,.
Cc1c(C(=O)O)c(-c2ccccc2)nn1-c1ccccc1,.,.,15.8µM,.,.,.
COc1ccc2c(COC(=O)[C@@H]3CCCN3S(=O)(=O)c3ccc(Cl)cc3)cc(=O)oc2c1,.,.,25µM,.,.,.
Cc1ccc(CNC(=O)CSc2nc3ccccc3nc2Cc2ccc(C)cc2)cc1,.,.,.,.,.,/
CN(C)CCNc1ncnc2c1ncn2[C@H]1CN(Cc2ccco2)C[C@@H](CO)O1,.,.,.,.,.,.
Cc1ccc([N+](=O)[O-])c(OCCCN2CCC(Cc3ccccc3)CC2)c1,?,.,.,?,.,-95
Nc1ncnc(Sc2ncccn2)c1[N+](=O)[O-],11.2µM,.,.,?,.,-84.3
COc1ccc(NC(=O)N2CCc3c(sc4c3CCCC4)C2c2ccccc2OC)cc1 (configuration not stated),.,/,.,.,.,/

# High-throughput results deposited in PubChem by National Center for Advancing Translational Sciences (NCATS).
